The text below walks through data of PubChem BioAssay AID720706 (Broad Institute, 2013).

SMILES strings stand for the structures. Hit rate of the full screen: of about 350,000 compounds, about 5,500 (1.6%) were called active.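 Rule for the calls: active = significant combined selectivity score with lowered wild-type GFP, culture density cut under 30%, mutant RFP and density less affected; inactive = any of these conditions unmet.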 The entries come from a sample that favours actives as a whole.

This assay is described as follows: reduced GFP signal of wild-type E. coli, primary screen, bacterial rRNA inhibitor project, GFP/RFP fluorescence, OD600, single point (AID 720706). The note with it: E. coli WT GFP vs humanized-ribosome RFP mutants, 24 h; GFP signal change (wild-type ribosome): stronger effect = lower value, DMSO median 0, no signal -100; OD600 change: measured here: OD600 growth, DMSO median 0, no signal -100; RFP signal change: measured here: RFP humanized mutant strains, DMSO median 0, no signal -100, concentration not given here.
With `O=C(CCC(=O)c1cccs1)NC1CCCCCC1`, the GFP signal change (wild-type ribosome) was 13.3% (inactive), the OD600 change is 16.6% and the RFP signal change was 0.589%.

Regarding `CCN(/N=C/c1ccc(N(C)C)cc1)c1nc2ccccc2[nH]1`, the GFP signal change (wild-type ribosome) was -22.8% (active), the OD600 change was -10.9% and the RFP signal change was -2.86%.

As for `COc1ccc(NC(=O)N(C)C[C@H]2OCCCC[C@H](C)Oc3ccc(NC(=O)NC4CCCCC4)cc3C(=O)N([C@@H](C)CO)C[C@@H]2C)cc1`, the GFP signal change (wild-type ribosome) was 1.21% (inactive), the OD600 change was determined as 2.03% and the RFP signal change is 2.63%.

For the compound `COc1cccc(C(=O)c2cc3ccc(O)cc3oc2=O)c1`, the GFP signal change (wild-type ribosome) is -30.5% (active), the OD600 change is -15% and the RFP signal change is 1.31%.

With `COc1ccc2c3c(n(C)c2c1)[C@H](CO)N(S(=O)(=O)c1ccc(C)cc1)CC31CCN(C(=O)c2ccccn2)CC1`, the GFP signal change (wild-type ribosome) is -3.17% (inactive), the OD600 change was -3.75% and the RFP signal change is 3.99%.

As for `CS(=O)(=O)N1CCCCN2[C@H](CO)[C@H](c3ccc(-c4cccc(C#N)c4)cc3)[C@H]2C1`, the GFP signal change (wild-type ribosome) is -2.77% (inactive), the OD600 change was 2.86% and the RFP signal change was 1.13%.

`CCCNC(=O)N(C)C[C@@H]1Oc2ncc(-c3cccc(C#N)c3)cc2C(=O)N([C@@H](C)CO)C[C@@H]1C`: the GFP signal change (wild-type ribosome) was 5.65% (inactive), the OD600 change was 14.1% and the RFP signal change was -4.23%.

As to `CCOC(=O)C1=C(N)N(c2ccc(C)cc2)C2=C(C(=O)CCC2)C1c1cccs1` (stereo not drawn), the GFP signal change (wild-type ribosome) was -21.7% (active), the OD600 change is -17.5% and the RFP signal change is 0.496%.

Regarding `O=C1Nc2ccccc2NC(c2ccc3c(c2)OCO3)=C1N(Cc1ccc(F)cc1)C(=O)c1ccco1`, the GFP signal change (wild-type ribosome) is -28.3% (active), the OD600 change is -22.6% and the RFP signal change was 8%.

As for `O=C(C1CC1)N1CCCCN2[C@H](CO)[C@H](c3ccc(-c4cccc(F)c4)cc3)[C@H]2C1`, the GFP signal change (wild-type ribosome) is -6.45% (inactive), the OD600 change is -8.76% and the RFP signal change was 3.12%.

Take `COc1ccc2c3c([nH]c2c1)[C@@H](CO)N(Cc1ccc2c(c1)OCO2)CC31CN(C(=O)Nc2c(C)noc2C)C1`: the GFP signal change (wild-type ribosome) was 0.081% (inactive), the OD600 change is 0.39% and the RFP signal change is 1.36%.

Take `O=C(N[C@@H](Cc1ccccc1)C(=O)OCc1ccccc1)c1nc[nH]c1C(=O)NC1CCNCC1`: the GFP signal change (wild-type ribosome) was -20.9% (active), the OD600 change was -8.38% and the RFP signal change stood at -3.23%.

Consider `CCC(=O)N(C)C[C@H]1Oc2cc(/C=C/c3ccccc3)ccc2S(=O)(=O)N([C@H](C)CO)C[C@@H]1C`, for which the GFP signal change (wild-type ribosome) was -13.8% (inactive), the OD600 change stood at -24.1% and the RFP signal change came out at 1.56%.

As to `C[C@@H]1CN([C@H](C)CO)C(=O)c2cccc(NC(=O)Nc3ccc(F)cc3)c2O[C@@H]1CN(C)C(=O)Nc1ccc(C(F)(F)F)cc1`, the GFP signal change (wild-type ribosome) was -3.92% (inactive), the OD600 change turned out to be -1.07% and the RFP signal change is -2.09%.

With `Cc1cc(C(=O)O)ccc1[N+](=O)[O-]`, the GFP signal change (wild-type ribosome) was -5.96% (inactive), the OD600 change stood at -5.09% and the RFP signal change was determined as -0.268%.

For the compound `C[C@@H]1CN([C@H](C)CO)C(=O)c2cc(-c3cncnc3)cnc2O[C@@H]1CN(C)Cc1ccc(Oc2ccccc2)cc1`, the GFP signal change (wild-type ribosome) is 1.64% (inactive), the OD600 change was 8.99% and the RFP signal change is 0.949%.

Take `Nc1ccccc1Sc1cc(Cl)nnc1Cl`: the GFP signal change (wild-type ribosome) is 2.47% (inactive), the OD600 change stood at 3.13% and the RFP signal change was -2.25%.

Take `CCn1c(CNC(=O)c2cc(OC)c(OC)c(OC)c2)cc2cc(C)ccc21`: the GFP signal change (wild-type ribosome) is 15.4% (inactive), the OD600 change was 1.59% and the RFP signal change was -1.24%.

With `CC(C)(C)OC(=O)N1CCC(NC(=O)c2[nH]cnc2C(=O)N[C@@H](Cc2ccccc2)C(=O)OCc2ccccc2)CC1`, the GFP signal change (wild-type ribosome) is 12.4% (inactive), the OD600 change turned out to be -1.46% and the RFP signal change was determined as 0.755%.

As for `CC(C)(C)C1CCC(=NNC(=O)c2cc(-c3ccccc3)n[nH]2)CC1` (stereo not drawn), the GFP signal change (wild-type ribosome) is -8.44% (inactive), the OD600 change was 6.81% and the RFP signal change was found to be -1.93%.

Turning to `COc1ccc2c3c([nH]c2c1)[C@@H](CO)N(C(=O)C1CC1)CC31CCN(C(=O)c2ccncc2)CC1`, the GFP signal change (wild-type ribosome) was 4.87% (inactive), the OD600 change is 6.99% and the RFP signal change stood at -3.09%.

With `C[C@@H]1CN([C@@H](C)CO)S(=O)(=O)c2ccc(Br)cc2O[C@@H]1CN(C)C(=O)C1CCCCC1`, the GFP signal change (wild-type ribosome) is -5.25% (inactive), the OD600 change stood at -9.29% and the RFP signal change was 0.015%.

In the case of `O=C(N/N=C/c1cc(Br)c(O)c([N+](=O)[O-])c1)C(O)(c1ccccc1)c1ccccc1`, the GFP signal change (wild-type ribosome) was -13.8% (inactive), the OD600 change was determined as -17.8% and the RFP signal change is -3.16%.

`O=C(CCCN1CCc2[nH]c3ccc(F)cc3c2C1)c1ccc(F)cc1`: the GFP signal change (wild-type ribosome) was -28.2% (active), the OD600 change is -21.9% and the RFP signal change was found to be 3.29%.

For `CCCN(C)C[C@@H]1Oc2ncc(-c3ccccc3F)cc2C(=O)N([C@@H](C)CO)C[C@@H]1C`, the GFP signal change (wild-type ribosome) is 9.44% (inactive), the OD600 change was 19.7% and the RFP signal change was -1.32%.

Take `NC(=O)c1ccc(CN2CCC(Cc3ccccc3)CC2)cc1`: the GFP signal change (wild-type ribosome) is 20.9% (inactive), the OD600 change worked out at 10.4% and the RFP signal change is 1.24%.

In the case of `O=C(Nc1nnc(Cc2ccc(Cl)cc2)s1)c1cccnc1`, the GFP signal change (wild-type ribosome) is -2.18% (inactive), the OD600 change was determined as 2.81% and the RFP signal change is -2.51%.

Take `C[C@@H]1CN([C@H](C)CO)C(=O)Cc2cc(NC(=O)Cn3cnnn3)ccc2O[C@@H]1CN(C)S(=O)(=O)c1ccc(F)cc1`: the GFP signal change (wild-type ribosome) was 4.41% (inactive), the OD600 change was -2.05% and the RFP signal change was 0.611%.

As for `CCCN(C)C[C@H]1OCCCC[C@H](C)Oc2ccc(NS(=O)(=O)c3ccc(C)cc3)cc2C(=O)N([C@@H](C)CO)C[C@H]1C`, the GFP signal change (wild-type ribosome) is -0.746% (inactive), the OD600 change was -1.7% and the RFP signal change is -0.147%.

In the case of `CN(C)CCCNC(=O)C[C@H]1C=C[C@@H](NC(=O)Cc2cccnc2)[C@H](CO)O1`, the GFP signal change (wild-type ribosome) is -1.21% (inactive), the OD600 change is 6.35% and the RFP signal change is -1.98%.

Turning to `COc1ccc2c(c1)c1ncn(Cc3ccccn3)c(=O)c1n2C`, the GFP signal change (wild-type ribosome) is -22.5% (active), the OD600 change was -10.5% and the RFP signal change was -3.41%.
